Experimental data from the supplement of paper PMC10849652.
Targets with a hit are over-represented here; the source holds about 8,800 in all. About 0.5% of all pairs of compound and target were hits.

Compound: Cc1nc(Nc2ncc(C(=O)Nc3c(C)cccc3Cl)s2)cc(N2CCN(CCO)CC2)n1 [dasatinib]
Assay: log2 fold change, soluble protein after heating vs DMSO (PISA); higher = thermal stabilisation; K562 lysate, 10 uM; active = over 0.2 and 3.5 SD of the protein, either way, in both replicates (recomputed)
How it was run: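 A 30 min treatment with 10 μM compound was applied to crude K562 extract at 1 mg/mL protein in PBS pH 7.4 with 1 mM MgCl2. Heating for 3 min spanned 48°C-58°C, after which aliquots were pooled, adjusted to 0.5% NP-40 at 4°C and spun at 21,000xg for 90 min. TMTpro 16plex LC-MS/MS of the supernatant, with channel sums equalised, gave values recorded as log-two fold change in thermal stability against solvent controls, from duplicates.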

UniProt O95857, sequence (O95857 whole entry, looked up): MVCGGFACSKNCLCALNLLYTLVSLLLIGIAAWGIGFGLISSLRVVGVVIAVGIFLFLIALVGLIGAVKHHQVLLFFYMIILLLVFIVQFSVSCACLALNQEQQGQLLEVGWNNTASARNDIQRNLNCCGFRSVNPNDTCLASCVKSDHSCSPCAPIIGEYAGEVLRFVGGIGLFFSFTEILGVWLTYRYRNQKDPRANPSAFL
UniProt Q53H54, sequence (Q53H54 whole entry, looked up): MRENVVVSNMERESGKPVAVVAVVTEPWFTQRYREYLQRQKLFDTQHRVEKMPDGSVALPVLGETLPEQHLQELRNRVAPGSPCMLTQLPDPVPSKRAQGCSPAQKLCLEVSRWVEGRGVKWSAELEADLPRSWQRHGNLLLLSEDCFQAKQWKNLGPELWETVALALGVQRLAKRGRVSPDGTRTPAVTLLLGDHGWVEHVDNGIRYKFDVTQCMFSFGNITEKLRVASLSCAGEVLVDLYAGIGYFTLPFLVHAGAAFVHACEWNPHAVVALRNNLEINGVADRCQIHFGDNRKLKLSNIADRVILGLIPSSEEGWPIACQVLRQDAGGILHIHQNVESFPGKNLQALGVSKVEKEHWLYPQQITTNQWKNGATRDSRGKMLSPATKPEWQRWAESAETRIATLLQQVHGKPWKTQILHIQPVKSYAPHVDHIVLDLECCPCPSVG
UniProt Q9NX07, sequence (Q9NX07 whole entry, looked up): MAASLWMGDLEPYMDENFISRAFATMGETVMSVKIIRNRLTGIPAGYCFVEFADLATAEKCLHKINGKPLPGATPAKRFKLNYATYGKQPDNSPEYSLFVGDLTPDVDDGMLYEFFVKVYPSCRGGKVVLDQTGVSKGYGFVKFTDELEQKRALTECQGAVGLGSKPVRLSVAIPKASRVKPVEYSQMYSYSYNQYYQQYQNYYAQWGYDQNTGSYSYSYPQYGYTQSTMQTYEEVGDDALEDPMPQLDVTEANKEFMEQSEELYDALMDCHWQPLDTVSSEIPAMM
UniProt P62256, sequence (P62256 whole entry, looked up): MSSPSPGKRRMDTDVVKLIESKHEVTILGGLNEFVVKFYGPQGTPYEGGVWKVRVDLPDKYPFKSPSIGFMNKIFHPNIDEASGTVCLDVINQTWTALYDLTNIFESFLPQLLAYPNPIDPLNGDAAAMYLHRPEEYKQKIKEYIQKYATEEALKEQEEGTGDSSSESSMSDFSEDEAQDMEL
UniProt Q96F44, sequence (Q96F44 whole entry, looked up): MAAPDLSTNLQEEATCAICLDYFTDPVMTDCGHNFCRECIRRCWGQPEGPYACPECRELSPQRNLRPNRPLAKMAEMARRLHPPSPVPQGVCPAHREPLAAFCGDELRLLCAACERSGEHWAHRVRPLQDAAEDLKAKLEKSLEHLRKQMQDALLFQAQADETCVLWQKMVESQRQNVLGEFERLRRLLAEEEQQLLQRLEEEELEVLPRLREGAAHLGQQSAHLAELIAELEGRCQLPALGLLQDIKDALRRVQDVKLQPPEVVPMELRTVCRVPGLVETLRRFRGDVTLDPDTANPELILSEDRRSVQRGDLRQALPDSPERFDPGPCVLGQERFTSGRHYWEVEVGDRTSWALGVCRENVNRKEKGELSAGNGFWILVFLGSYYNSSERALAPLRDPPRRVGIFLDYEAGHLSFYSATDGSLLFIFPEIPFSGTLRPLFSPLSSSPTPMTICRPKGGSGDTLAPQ
UniProt P43897, sequence (P43897 whole entry, looked up): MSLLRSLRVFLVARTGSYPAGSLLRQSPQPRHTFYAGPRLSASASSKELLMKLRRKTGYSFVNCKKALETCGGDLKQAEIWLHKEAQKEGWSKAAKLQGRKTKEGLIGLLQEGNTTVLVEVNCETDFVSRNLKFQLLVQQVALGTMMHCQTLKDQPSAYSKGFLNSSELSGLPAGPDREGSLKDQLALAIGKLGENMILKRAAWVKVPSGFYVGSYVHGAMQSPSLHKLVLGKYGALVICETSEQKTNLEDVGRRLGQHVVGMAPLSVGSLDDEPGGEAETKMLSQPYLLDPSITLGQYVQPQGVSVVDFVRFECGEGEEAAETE
UniProt Q9H4B7, sequence (Q9H4B7 whole entry, looked up): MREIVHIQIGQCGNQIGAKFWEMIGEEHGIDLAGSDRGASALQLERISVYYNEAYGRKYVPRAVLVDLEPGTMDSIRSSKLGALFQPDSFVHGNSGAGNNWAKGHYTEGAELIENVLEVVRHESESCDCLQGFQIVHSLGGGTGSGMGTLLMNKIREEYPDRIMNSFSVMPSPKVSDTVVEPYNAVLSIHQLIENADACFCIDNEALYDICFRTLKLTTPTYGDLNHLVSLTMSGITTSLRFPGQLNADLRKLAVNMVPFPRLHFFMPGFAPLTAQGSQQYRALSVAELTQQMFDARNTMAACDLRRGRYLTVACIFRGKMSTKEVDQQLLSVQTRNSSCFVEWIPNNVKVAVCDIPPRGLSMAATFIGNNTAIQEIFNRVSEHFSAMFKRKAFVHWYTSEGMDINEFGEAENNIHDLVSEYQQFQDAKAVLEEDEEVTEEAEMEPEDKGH
UniProt Q9BSJ2, sequence (Q9BSJ2 whole entry, looked up): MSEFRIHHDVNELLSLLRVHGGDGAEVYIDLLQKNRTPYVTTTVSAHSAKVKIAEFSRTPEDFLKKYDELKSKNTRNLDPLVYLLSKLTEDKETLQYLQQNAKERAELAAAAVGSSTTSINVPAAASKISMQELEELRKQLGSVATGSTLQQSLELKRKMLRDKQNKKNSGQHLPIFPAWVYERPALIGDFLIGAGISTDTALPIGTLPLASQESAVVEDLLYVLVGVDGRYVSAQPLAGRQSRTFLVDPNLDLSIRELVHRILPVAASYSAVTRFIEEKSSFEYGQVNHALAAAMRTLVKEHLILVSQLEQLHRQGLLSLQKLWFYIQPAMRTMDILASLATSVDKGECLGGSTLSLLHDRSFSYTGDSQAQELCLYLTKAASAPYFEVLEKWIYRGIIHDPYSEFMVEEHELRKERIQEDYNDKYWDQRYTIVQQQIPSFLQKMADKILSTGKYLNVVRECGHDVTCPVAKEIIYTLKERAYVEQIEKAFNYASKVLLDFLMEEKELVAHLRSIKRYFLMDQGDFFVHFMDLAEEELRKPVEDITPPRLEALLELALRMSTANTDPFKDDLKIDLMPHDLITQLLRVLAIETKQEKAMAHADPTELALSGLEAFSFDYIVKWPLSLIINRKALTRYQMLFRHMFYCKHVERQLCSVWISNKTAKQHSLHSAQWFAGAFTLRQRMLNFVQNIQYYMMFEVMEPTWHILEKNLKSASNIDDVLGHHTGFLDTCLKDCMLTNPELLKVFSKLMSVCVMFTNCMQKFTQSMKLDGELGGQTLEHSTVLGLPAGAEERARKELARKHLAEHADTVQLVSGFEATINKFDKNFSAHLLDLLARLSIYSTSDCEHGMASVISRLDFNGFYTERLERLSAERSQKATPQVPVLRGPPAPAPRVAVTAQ
UniProt P04183, sequence (P04183 whole entry, looked up): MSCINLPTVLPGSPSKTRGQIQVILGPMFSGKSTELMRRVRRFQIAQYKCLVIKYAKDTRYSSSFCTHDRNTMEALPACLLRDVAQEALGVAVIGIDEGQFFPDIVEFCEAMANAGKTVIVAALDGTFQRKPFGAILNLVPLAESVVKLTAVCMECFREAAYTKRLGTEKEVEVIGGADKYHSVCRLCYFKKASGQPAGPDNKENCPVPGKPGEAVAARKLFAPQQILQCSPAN
UniProt Q8IZ69, sequence (Q8IZ69 whole entry, looked up): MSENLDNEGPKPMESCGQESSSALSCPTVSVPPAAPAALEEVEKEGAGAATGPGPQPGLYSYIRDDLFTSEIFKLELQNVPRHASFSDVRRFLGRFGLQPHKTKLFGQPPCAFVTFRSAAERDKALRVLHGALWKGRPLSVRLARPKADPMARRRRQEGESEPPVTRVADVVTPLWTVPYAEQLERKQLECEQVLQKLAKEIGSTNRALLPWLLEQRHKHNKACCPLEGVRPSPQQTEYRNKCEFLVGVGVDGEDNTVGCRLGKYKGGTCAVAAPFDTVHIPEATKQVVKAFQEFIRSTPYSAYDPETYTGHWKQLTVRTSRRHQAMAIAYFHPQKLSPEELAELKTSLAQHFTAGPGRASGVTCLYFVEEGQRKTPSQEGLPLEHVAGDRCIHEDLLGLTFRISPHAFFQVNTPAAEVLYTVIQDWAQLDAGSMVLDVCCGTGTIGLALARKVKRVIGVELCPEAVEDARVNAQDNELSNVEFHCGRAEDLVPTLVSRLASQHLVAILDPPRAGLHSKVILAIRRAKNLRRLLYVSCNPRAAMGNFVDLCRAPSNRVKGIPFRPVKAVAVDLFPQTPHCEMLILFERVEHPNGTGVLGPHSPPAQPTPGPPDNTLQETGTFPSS
UniProt P67936, sequence (P67936 whole entry, looked up): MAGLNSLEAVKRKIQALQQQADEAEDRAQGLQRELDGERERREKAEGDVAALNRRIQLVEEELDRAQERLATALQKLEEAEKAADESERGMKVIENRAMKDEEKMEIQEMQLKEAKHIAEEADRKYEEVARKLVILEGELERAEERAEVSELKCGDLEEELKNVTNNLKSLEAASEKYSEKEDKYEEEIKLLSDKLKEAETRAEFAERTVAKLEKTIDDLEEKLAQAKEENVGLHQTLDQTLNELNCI
UniProt P68363, sequence (P68363 whole entry, looked up): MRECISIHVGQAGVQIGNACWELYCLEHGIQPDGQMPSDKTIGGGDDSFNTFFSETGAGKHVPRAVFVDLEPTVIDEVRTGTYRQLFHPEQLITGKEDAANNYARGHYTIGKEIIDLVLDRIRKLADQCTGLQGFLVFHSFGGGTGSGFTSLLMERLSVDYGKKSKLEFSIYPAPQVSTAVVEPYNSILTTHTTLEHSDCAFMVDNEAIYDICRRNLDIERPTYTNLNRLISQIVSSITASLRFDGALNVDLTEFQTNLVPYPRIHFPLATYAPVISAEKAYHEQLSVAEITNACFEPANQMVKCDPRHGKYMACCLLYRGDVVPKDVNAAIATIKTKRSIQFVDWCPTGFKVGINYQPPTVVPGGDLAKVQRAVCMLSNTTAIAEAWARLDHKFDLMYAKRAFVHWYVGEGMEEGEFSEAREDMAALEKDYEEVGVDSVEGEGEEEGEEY

log2 fold change, inactive:
TBCE (UniProt Q15813) -0.012
TNPO3 (UniProt Q9Y5L0) 0
TRIM33 (UniProt H0Y612) 0.043
TPST2 (UniProt O60704) -0.007
UBR4 (UniProt Q5T4S7) -0.027
TTK (UniProt P33981) -0.014
TP53RK (UniProt Q96S44) 0.052
TUBGCP3 (UniProt Q96CW5) -0.038
UBR3 isoform 4 (UniProt Q6ZT12) -0.026
TRIM33 isoform 2 (UniProt Q9UPN9) -0.044
TOE1 (UniProt Q96GM8) 0.016
UBA1 (UniProt P22314) -0.026
TUBB1 (UniProt Q9H4B7) -0.043
TUBGCP2 isoform 4 (UniProt Q9BSJ2) -0.058
TPM4 isoform 2 (UniProt P67936) 0.059
TMOD1 (UniProt P28289) 0.011
TRAPPC10 (UniProt P48553) 0.011
TRMT12 (UniProt Q53H54) -0.032
TSPAN13 (UniProt O95857) -0.054
UBE2H (UniProt P62256) 0.046
TLE3 isoform 5 (UniProt Q04726) -0.007
TSFM (UniProt P43897) -0.034
TRMT2A (UniProt Q8IZ69) -0.018
TUBA1B (UniProt P68363) -0.051
TUT4 (UniProt Q5TAX3) -0.097
TBL2 (UniProt Q9Y4P3) -0.008
TK1 (UniProt P04183) 0.004
TTC5 (UniProt Q8N0Z6) 0
TRNAU1AP (UniProt Q9NX07) 0.018
UBR5 (UniProt O95071) -0.028
TRAF2 isoform 2 (UniProt Q12933) -0.024
UCHL5 isoform 3 (UniProt Q9Y5K5) 0.01
TRIM23 (UniProt P36406) -0.005
TRIM11 (UniProt Q96F44) -0.021
